# Laboratory results from PubChem BioAssay (NCATS).
# Activity calls are given as the source filed them. No rule for the calls is given here.
# Test system: HIV-1 nucleocapsid protein NCp7 (binding to TG oligonucleotide)
# Experiment: HIV Nucleocapsid (AID 346);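 also: potency is for inhibitors that block NC binding and lower polarization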
# Conditions: HIV-1 NC / fluorescein-TGTGTGTG probe, fluorescence polarization
# Method in brief: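 Reagents dispensed (10 nM TG4xF, 100 nM HIV-1 NC), plates spun, compounds pin-transferred, then incubated 1 hr at room temperature before FP imaging. Buffer: Hepes pH 7.5, 250mM NaCl, 1uM ZnCl2, 100 uM TCEP, 5 mM 2-mercaptoethanol.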
# Potency is read from the fitted curve at half-maximal effect.
row,Structure (SMILES),Potency
1,O=c1c(-c2ccc(Cl)cc2)nc2cnc(N3CCOCC3)nc2n1CCc1ccccc1,> 4 µM (inactive)
2,COc1ccc(-c2nc3cnc(Oc4cccc(Cl)c4)nc3n(C3CC3)c2=O)cc1,> 20 µM (inactive)
3,O=c1c(-c2ccccc2)nc2cnc(Oc3cccc(Cl)c3)nc2n1C1CC1,> 20 µM (inactive)
4,COc1cccc(-c2cc(NCc3ccccc3OC)ncn2)c1,> 20 µM (inactive)
5,CN(C)C(=O)c1ccc(-c2nccc(NCc3cccs3)n2)cc1,> 20 µM (inactive)
6,CC(C)CN1CCCC2(CCN(C(=O)c3ccco3)CC2)C1,> 20 µM (inactive)
7,O=c1c(-c2cc(F)cc(F)c2)nc2cncnc2n1Cc1ccc(F)cc1,> 20 µM (inactive)
8,Cc1noc(C)c1-c1nccc(NCc2cccs2)n1,> 20 µM (inactive)
9,COC(=O)N1CCC2(CCCN(c3ccncc3)C2)CC1,> 20 µM (inactive)
10,CCNc1ncc2nc(-c3cn(C)c4ccccc34)c(=O)n(C)c2n1,> 20 µM (inactive)
